Among the data in ChEMBL document CHEMBL4513216, “Probing the Open Global Health Chemical Diversity Library for Multistage-Active Starting Points for Next-Generation Antimalarials” (ACS Infect Dis, 2020) are INHIBITION values, retold here.

About 8,600 (12%) of roughly 69,000 compounds showed an effect of 50% or more. This is one part of a sample in which strong results are shown more often than they occur.

This experiment relates to Plasmodium berghei. Kind of experiment: Screen against P. berghei liver stage (PbLuc), transformed with Luciferase, at 10uM. In kind it is functional, HepG2. Conditions: tested at 10 uM.
As for `Cc1ccc(N2CCCC(NCCCS(C)(=O)=O)C2)nn1` (centres undefined), the INHIBITION is listed as 14.9%.

Consider `CN1CCN(C)C2(CCN(C(=O)CC(F)(F)F)CC2)C1=O`, for which the INHIBITION is reported as 27.5%.

For `Cc1nc(N(C)C)cc(C2(C)CCCNC2)n1` (centres undefined), the INHIBITION amounted to 8.42%.

For `Cc1ccc(N2CC[C@@H]3[C@@H](CO[C@H]3CNC(=O)c3ccco3)C2)nn1`, the INHIBITION was found to be 57.1%.

Take `COCCc1noc(CN(C)c2nc(C)nc(C)c2C)n1`: the INHIBITION is listed as 47.6%.

Take `CCc1ncc2c(n1)CN(Cc1nnc(C(C)C)o1)CC2`: the INHIBITION came out at 30.3%.

For `CN1CCCC(CCC(=O)N2CCc3onc(C(=O)N(C)C)c3C2)C1` (centres undefined), the INHIBITION is reported as 12%.

Take `Cc1nn(C)c2ncnc(N3CCC(O)(CN4CCCC4)CC3)c12`: the INHIBITION is given as 30%.

As to `Cc1csc(N2CCCN(C(=O)Cc3cccs3)CC2)n1`, the INHIBITION worked out at 14.4%.

Consider `Cc1ccsc1C(=O)N1CC2CC1(C(=O)NCC1CC1)C2`, for which the INHIBITION stood at 23.5%.

With `Cc1nnc2n1CCN(C(=O)c1cn(-c3ccccc3)nn1)C2`, the INHIBITION was determined as -53.6%.

Turning to `CN1CCN(C(=O)c2nc3c(s2)CCCN3C(=O)C2CC2)CC1`, the INHIBITION is on record as 37.9%.

Consider `Cc1cc(C)n(CC2CCCN2C(=O)c2ccc3c(c2)COC3)n1` (centres undefined), for which the INHIBITION is 51.6%.

For `NCC(c1ccc(Cl)cc1)N1CCc2sccc2C1` (centres undefined), the INHIBITION came out at 71.2%.

In the case of `Cc1nc(C)c(C(=O)N2CCc3cc(F)ccc3C2C)o1` (centres undefined), the INHIBITION amounted to 52.6%.

Take `CN(C)c1nccc(C2CCCCN2Cc2cnn3cccnc23)n1` (centres undefined): the INHIBITION is -29.9%.

Consider `Cc1nnc(SCc2cccc(F)c2)n1CC(N)=O`, for which the INHIBITION is recorded as 20.9%.

On to `O=C(C1CC1)N1CCc2c(ncnc2N2CCN3CCCC3C2)C1` (centres undefined), for which the INHIBITION is given as 46.6%.

As for `CCCc1n[nH]c(C2CN(C(=O)c3ccc4c(c3)COC4)CCO2)n1` (centres undefined), the INHIBITION is on record as 15.5%.

For the compound `CC(C)Oc1ncccc1CNC(=O)N1CCCC1c1ccsc1` (centres undefined), the INHIBITION is 31.2%.

Regarding `CS(=O)(=O)NCC1CCCN(C(=O)Nc2ccccc2Cl)C1` (centres undefined), the INHIBITION is reported as 9.48%.

On to `CCn1ncc2c1C(COC)CN(Cc1ccco1)C2` (centres undefined), for which the INHIBITION was 39.2%.

With `CNCc1cc(F)ccc1Oc1ccc(F)cc1F`, the INHIBITION is on record as -13.7%.

For the compound `N#Cc1ccccc1N1CCCN(C(=O)CCc2ccsc2)CC1`, the INHIBITION is recorded as 19.2%.

Turning to `CC(=O)N1CCCC(C(=O)c2cnn(-c3ccc(F)cc3)c2N)C1` (centres undefined), the INHIBITION is reported as 24.425%.

Take `CN(CCc1cn[nH]c1)C(=O)C(c1ccc(F)cc1)N(C)C` (centres undefined): the INHIBITION stood at 43.7%.

In the case of `Cn1cc(C(=O)NC[C@H]2OC[C@@H]3CCN(C4CCOCC4)C[C@@H]32)cn1`, the INHIBITION is listed as 45.8%.

Consider `O=C(C1CC1)N1CCC(Oc2ccccc2Cl)CC1`, for which the INHIBITION amounted to 88.1%.

Turning to `CC(C)N1CCC(Cc2cc(-c3cccc(C(=O)O)c3)ncn2)CC1`, the INHIBITION is 23.4%.

As to `Cn1nc(CNc2ncccn2)c2c1CN(c1cnccn1)CC2`, the INHIBITION is 32.1%.

With `O=C(c1cc(-n2cccn2)ccn1)N1CCOc2ccc(F)cc21`, the INHIBITION was 23.3%.

On to `CNC(=O)[C@@H]1CC[C@@H]2[C@@H](CCN2Cc2cn(C)c3ccccc23)O1`, for which the INHIBITION is reported as -20.1%.

For `CCn1cc(S(=O)(=O)N2CCN(C(=O)c3cc(Br)cs3)CC2)c(C)n1`, the INHIBITION is listed as 38.3%.

Consider `COc1cccn(CC(=O)N2CCCC3(CCCCC3)C2)c1=O`, for which the INHIBITION stood at -17.7%.

With `Cc1noc(NC(=O)c2ccc(Br)s2)n1`, the INHIBITION is 85.9%.

`CCCC(NC(=O)c1cncc(C)c1)c1nnn[nH]1` (centres undefined): the INHIBITION worked out at 23.5%.

Turning to `O=C(NCc1ccccc1)c1nc2c(o1)CN(C(=O)c1cccnc1)C2`, the INHIBITION is recorded as 53.2%.

As for `CN(C)S(=O)(=O)N1C[C@H]2CC[C@@H](C1)N(Cc1ccc(F)c(F)c1)C2`, the INHIBITION is 0.825%.

Take `Cn1cc(S(=O)(=O)NCc2ccsc2)cn1`: the INHIBITION was found to be -17.8%.

With `Cc1ccccc1-n1cc(-c2ccnc(N[C@@H](CO)C(C)C)n2)cn1`, the INHIBITION was 8.7%.

With `Cc1ccc(C(=O)N2CCCCC2CNC(N)=O)cc1F` (centres undefined), the INHIBITION was 44.3%.

As for `CC(C)(C)c1nc(CN2CCC(N3CCCCC3)CC2)no1`, the INHIBITION worked out at 56.3%.

Turning to `COCC1CC2(CCN(C(=O)c3cncc(C)c3)CC2)CO1` (centres undefined), the INHIBITION came out at -26.1%.

For the compound `NC(=O)CN(Cc1ncc(-c2ccc(Cl)cc2)o1)C1CCCC1`, the INHIBITION is reported as -46.6%.

With `c1cnc(N2CCCC(Cc3nccs3)C2)nc1` (centres undefined), the INHIBITION is 11.685%.

On to `COc1cccc(C(=O)N2C[C@@H]3CC[C@H]2CN(Cc2cscn2)C3)c1`, for which the INHIBITION is reported as 7.3%.

Consider `O=C(c1c[nH]c(=O)c(Cl)c1)N1C[C@H]2CC[C@@H](C1)N(Cc1ccccc1)C2`, for which the INHIBITION was determined as -23.2%.

In the case of `O=C(COCC(F)(F)F)N1CCCC(n2cccn2)C1` (centres undefined), the INHIBITION is listed as 39.5%.

For `OCc1ccc(CN(CCCn2ccnc2)Cc2cccnc2)o1`, the INHIBITION is recorded as 56%.

For the compound `OCCOc1ccc(NCc2cccc3[nH]ccc23)cn1`, the INHIBITION amounted to 68.2%.

Regarding `CN1CCCC(CCCc2cccnc2)(C(N)=O)C1` (centres undefined), the INHIBITION was found to be 50.1%.

Consider `O=C(CCCN1CCOCC1)N1CCCC(CO)(CC2CC2)C1` (centres undefined), for which the INHIBITION was -4.21%.

With `Cn1ncc2c1C(COCC1CC1)CN(c1ncc(F)cn1)C2` (centres undefined), the INHIBITION is 7.67%.

Turning to `CC(C)S(=O)(=O)N1CCC(c2cc3n(n2)[C@@H](C(F)(F)F)C[C@@H](C)N3)CC1`, the INHIBITION was 48.4%.
